From PubChem
ERp5 block: blocks human ERp5 reductase activity on insulin | ERp5 insulin aggregation, absorbance 650 nm, 90 min | AID 651711 | 350,000 tested, 0.05% active | Q15084 | inhibition, % at 9.99 µM;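 active means mean replicate inhibition above about 25%, with every replicate also reaching it, limit read from the data, passing the limit was not always enough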
NRP1-CendR mod: modulators of CendR peptide binding to human neuropilin-1; FAM-RPARPAR peptide binding to NRP-1, fluorescence polarization; inhibition, % at 25 µM; 360,000 tested, 0.85% active; AID 602438;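 active means inhibition or corrected inhibition above about 18%, plus a signal ratio from 0.5 to 1.5, limit read from the data, passing the limit was not always enough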
PglD DTNB: inhibitors of Campylobacter jejuni PglD acetyltransferase; 360,000 tested, 0.098% active; purified PglD enzyme, DTNB colorimetric CoA detection; AID 602405; inhibition, % at 12.5 µM; in the data active means inhibition above about 16%, passing the limit was not always enough
PDI inh: inhibitors of human protein disulfide isomerase. P07237. PDI insulin aggregation turbidity, A650, 90 min. 350,000 tested, 0.052% active. AID 588391. inhibition, % at 10 µM;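 active means mean inhibition across replicates of 30% or more, whatever share of single replicates reach that level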
ARNT-TACC3 inh: ARNT/TACC3 interaction disruption; Q9Y6A5; AlphaScreen His-ARNT PAS-B/GST-TACC3 binding, luminescence; TACC3 fragment carries E629A point mutation; inhibition, % at 9.99 µM; 390,000 tested, 0.66% active; AID 623870;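 active means mean inhibition of replicates at least 50% and at least half of replicates each reaching 50%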
ALR inh: inhibitors of human sulfhydryl oxidase ALR. P55789. purified ALR, DTT oxidation, H2O2 HRP-luminol luminescence. 290,000 tested, 3.8% active. inhibition, % (concentration not given with the values). AID 485317;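 active means mean replicate inhibition above about 79%, with every replicate also reaching it, limit read from the data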
Target sequence (P55789 whole entry, looked up): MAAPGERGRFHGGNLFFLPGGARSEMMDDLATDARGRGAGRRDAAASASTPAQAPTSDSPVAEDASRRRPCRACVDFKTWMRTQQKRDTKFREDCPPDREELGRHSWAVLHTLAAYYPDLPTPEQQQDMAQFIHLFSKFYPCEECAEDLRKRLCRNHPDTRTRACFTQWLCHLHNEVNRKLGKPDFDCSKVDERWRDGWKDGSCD
Each line names hits and unclear results; the compound was inactive in the other large screens. Only a selection was taken, and hits are over-represented in it overall.

O=C1NC(=O)N(c2cccc(Cl)c2)C(=O)/C1=C\c1ccc(Sc2nc3ccccc3[nH]2)o1	none (no result: PglD DTNB, ARNT-TACC3 inh)
COc1cc2c(cc1OC)-c1c3c(cc4c1[C@@H](C2)N(C)CC4)OCO3	ARNT-TACC3 inh 35
N/C(=N\[N+](=O)[O-])N/N=C/c1ccc(O)cc1	ALR inh 97
O=C(O)[C@H]1[C@H](CO)[C@H]2Cn3c(ccc(-c4cccc(F)c4)c3=O)[C@@H]1N2CCc1ccccc1	none (no result: NRP1-CendR mod, PDI inh, ALR inh)
C[C@@H]1CN([C@@H](C)CO)C(=O)CCCn2cc(nn2)CO[C@@H]1CN(C)C(=O)Oc1cccc2ccccc12	none (no result: NRP1-CendR mod, PDI inh, ALR inh)
O=C(Cc1ccccn1)N1CCCCN2[C@H](C1)[C@@H](c1ccc(Br)cc1)[C@@H]2CO	none (no result: NRP1-CendR mod, PDI inh, ALR inh)
COC(=O)C1=C(c2ccc(C(C)=O)cc2)C[C@@H]2CC[C@H]1N2C(=O)NCc1ccc2c(c1)OCO2	NRP1-CendR mod 21
CCOc1ccc2nc(N=Nc3c(O)[nH]c(=O)[nH]c3=O)sc2c1	none
O=C(O)c1ccc(-n2c(O)c(/C=C3\C=Nc4ccccc43)c(=O)[nH]c2=O)cc1	ALR inh 98
CC=Cc1ccc2n(c1=O)C[C@@H]1[C@@H](CO)[C@H](C(=O)OC)[C@H]2N1CC1CCOCC1 (mixture of isomers)	none (no result: NRP1-CendR mod, PDI inh, ALR inh)
COc1cc(/C=C/[N+](=O)[O-])ccc1O	none (no result: ARNT-TACC3 inh)
Cc1cnc(-n2c(=S)[nH]c3ccccc3c2=O)s1	ALR inh 97
N/C(=N\N=C\c1ccc(O)cc1O)N[N+](=O)[O-]	none (no result: ERp5 block)
CC(C)CC#Cc1ccc([C@H]2[C@@H](CO)N3CCCCN(C(=O)Cc4ccccn4)C[C@H]23)cc1	none (no result: NRP1-CendR mod, PDI inh, ALR inh)
COc1ccc(OC(=O)N(C)C[C@H]2OCc3ccccc3-c3c(n(C)c4ccccc34)C(=O)N([C@@H](C)CO)C[C@@H]2C)cc1	none (no result: NRP1-CendR mod, PglD DTNB, PDI inh, ARNT-TACC3 inh, ALR inh)
Cc1cc(N=Nc2ccccc2C)ccc1N	ALR inh 86 (no result: ARNT-TACC3 inh)
O=C(Cn1ncc2ccsc2c1=O)N1CCC2(CC1)OCCO2	none
O=C1NC(=O)N(CCc2ccc(F)cc2)C(=O)/C1=C/c1cccs1	none
CC(C)N1C(=O)/C(=C/C=C/c2ccco2)C(=O)N(Cc2ccco2)C1=O	ALR inh 98 (no result: ERp5 block)
Cc1[nH]c2ccccc2c1CN1CCCCC1	none (no result: PglD DTNB, ALR inh)
NP(=O)(OCC(F)(F)F)Oc1ccc(Cl)cc1 (centres undefined)	none
O=C1NC(=S)N(c2ccccc2)C(=O)/C1=C/c1ccco1	ALR inh 98.6
COC(=O)[C@@H]1[C@@H](CO)[C@@H]2Cn3c(ccc(-c4cccc(F)c4)c3=O)[C@H]1N2C(=O)CC1CC1	none (no result: NRP1-CendR mod, PDI inh, ALR inh)
Cc1ccccc1-c1nc(CS(=O)CC(=O)N2CCC3(CC2)OCCO3)c(C)o1 (centres undefined)	ALR inh 100 (no result: ERp5 block)
CC(C)CC#Cc1ccc([C@@H]2[C@H](CO)N3CCCCN(C(=O)Cc4ccccn4)C[C@@H]23)cc1	none (no result: NRP1-CendR mod, PDI inh, ALR inh)
COc1ccc(-c2ccc([C@@H]3[C@@H](CO)N4CCCCN(C(=O)Cc5ccccc5)C[C@H]34)cc2)cc1	none (no result: NRP1-CendR mod, PDI inh, ALR inh)
CCCN1[C@@H]2Cn3c(ccc(-c4ccccc4)c3=O)[C@H]1[C@@H](C(=O)OC)[C@@H]2CO	none (no result: NRP1-CendR mod, PDI inh, ALR inh)
COC(=O)C1=C(c2ccc(Cl)c(C(F)(F)F)c2)C[C@@H]2CC[C@H]1N2C(=O)NCCCOC(C)C	none (no result: ERp5 block)
COC(=O)[C@@H]1[C@@H](CO)[C@@H]2Cn3c(ccc(C4=CCCCC4)c3=O)[C@H]1N2C(=O)Cc1ccccn1	none (no result: NRP1-CendR mod, PDI inh, ALR inh)
Cn1c(O)c(C(c2ccncc2)c2c(O)n(C)c(=S)n(C)c2=O)c(=O)n(C)c1=S	ARNT-TACC3 inh 47 (no result: ERp5 block)
O=C(COC(=O)c1ccc(O)cc1)Nc1ccc(Cl)cc1C(=O)c1ccccc1	ALR inh 96.1 (no result: PglD DTNB)
COc1ccc(-c2ccc([C@@H]3[C@H]4CN(C(=O)Cc5ccccc5)CCCCN4[C@H]3CO)cc2)cc1	none (no result: NRP1-CendR mod, PDI inh, ALR inh)
COC(=O)[C@H]1[C@H](CO)[C@H]2Cn3c(ccc(-c4cccnc4)c3=O)[C@@H]1N2CCc1ccccc1	none (no result: NRP1-CendR mod, PDI inh, ALR inh)
O=C(Cc1cccnc1)N1CCCCN2[C@H](C1)[C@@H](c1ccc(C#CC3CC3)cc1)[C@@H]2CO	none (no result: NRP1-CendR mod, PDI inh, ARNT-TACC3 inh, ALR inh)
COC(=O)C1=C(c2ccc(Cl)c(C(F)(F)F)c2)C[C@@H]2CC[C@H]1N2C(=O)NCc1ccc2c(c1)OCO2	none
COC(=O)C1=C(c2cccc(C#N)c2)C[C@@H]2CC[C@H]1N2C(=O)NCCO	NRP1-CendR mod 29
COC(=O)[C@@H]1[C@@H](CO)[C@@H]2Cn3c(ccc(-c4ccccc4F)c3=O)[C@H]1N2C(=O)C1CC1	none (no result: NRP1-CendR mod, PDI inh, ALR inh)
